Experiment [1] can be described thus: qHTS drug screen for cell cycle checkpoint inhibitors in PARPi-resistant BRCA-mutant ovarian cancer cell lines. (AID 1963452; calls by dose curve). The note with it: PEO1/OlaR viability, CellTiter-Glo luminescence, 96 h, stronger effect = lower value. Put shortly: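 PEO1, PEO4 and PEO1/OlaR ovarian cancer cells, 600 per well, exposed 96 h at 37C to a dilution series. Viability read by CellTiter-Glo luminescence, normalized to DMSO and empty wells; activity summarized as Z-AUC.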
In general terms: Quantitative high-throughput screening tests each substance at several concentrations.

A short description of experiment [2]: qHTS for identification of novel therapeutic agents for treatment of microphthalmiaassociated transcription factor (MiT) renal cell carcinoma (RCC) (AID 1963991). The note with it: CellTiter-Glo, 48 h, stronger effect = lower value. An outline of the steps:
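Curves over 11 concentrations were fitted to CellTiter-Glo luminescence, scaled between empty wells (0%) and DMSO (100%) viability. Cells were UOK109, UOK124 and UOK145 TFE3-fusion RCC lines at 500/well, exposed 48 hours at 37 C.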

A short description of experiment [3]: qHTS profiling for inhibitors of Plasmodium falciparum proliferation (AID 504749). Also: potency is read from the fitted curve at half-maximal effect.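 As to activity, negative = inhibition: 0% = DMSO vehicle and full inhibition = artemisinin control.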 As to all read-outs here: nearly all actives have a fitted effect of over 60% in size. The note with it: P. falciparum in erythrocytes, SYBR Green DNA, 72 h; for activity, negative = inhibition: at 28.7 µM (top of the series). An outline of the steps:
(§1)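 P. falciparum-infected erythrocytes (0.3% parasitemia, 2.5% hematocrit) incubated with compound 72 h at 37 C, 5% CO2. Parasite DNA detected by SYBR Green after lysis, overnight at room temperature; normalised to 0.29 uM artemisinin and DMSO.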

A further experiment deals with 3D7. Described as above. The note with it: P. falciparum in erythrocytes, SYBR Green DNA, 72 h; series mostly up to 28.7 µM. Put shortly:
as §1

The test system of a further experiment is 7G8. The description is as above. The note with it: P. falciparum in erythrocytes, SYBR Green DNA, 72 h; series mostly up to 28.7 µM. An outline of the steps:
as §1

A further experiment relates to AA1029. The description is as above. The note with it: P. falciparum in erythrocytes, SYBR Green DNA, 72 h; series mostly up to 28.7 µM. An outline of the steps: as §1
In the next experiment the test system is AS120. The description is as above. The note with it: P. falciparum in erythrocytes, SYBR Green DNA, 72 h; series mostly up to 28.7 µM. Put shortly: as §1
In a further experiment the test system is ATS189. The description is as above. The note with it: P. falciparum in erythrocytes, SYBR Green DNA, 72 h; series mostly up to 28.7 µM. Put shortly:
as §1

A further experiment deals with ATS95. The description is as above. The note with it: P. falciparum in erythrocytes, SYBR Green DNA, 72 h; series mostly up to 28.7 µM. An outline of the steps: as §1
A further experiment deals with C2A. The description is as above. The note with it: P. falciparum in erythrocytes, SYBR Green DNA, 72 h; series mostly up to 28.7 µM. Put shortly:
as §1

The next experiment has as its system CP185. The description is as above. The note with it: P. falciparum in erythrocytes, SYBR Green DNA, 72 h; series mostly up to 28.7 µM. Put shortly: as §1
For a further experiment, the system named is CP191. The experiment is described as above. The note with it: P. falciparum in erythrocytes, SYBR Green DNA, 72 h; series mostly up to 28.7 µM. An outline of the steps:
as §1

The test system of another experiment is CP192. The experiment is described as above. The note with it: P. falciparum in erythrocytes, SYBR Green DNA, 72 h; series mostly up to 28.7 µM. Put shortly:
as §1

The test system of another experiment is CP194. Described as above. The note with it: P. falciparum in erythrocytes, SYBR Green DNA, 72 h; series mostly up to 28.7 µM. An outline of the steps:
as §1

A further experiment relates to CP201. The experiment is described as above. The note with it: P. falciparum in erythrocytes, SYBR Green DNA, 72 h; series mostly up to 28.7 µM. Put shortly:
as §1

A further experiment deals with CP203. Described as above. The note with it: P. falciparum in erythrocytes, SYBR Green DNA, 72 h; series mostly up to 28.7 µM. An outline of the steps:
as §1

Another experiment has as its system CP211. Described as above. The note with it: P. falciparum in erythrocytes, SYBR Green DNA, 72 h; series mostly up to 28.7 µM. Put shortly:
as §1

The next experiment relates to CP215. Described as above. The note with it: P. falciparum in erythrocytes, SYBR Green DNA, 72 h; series mostly up to 28.7 µM. An outline of the steps:
as §1

For a further experiment, the system named is CP217. The description is as above. The note with it: P. falciparum in erythrocytes, SYBR Green DNA, 72 h; series mostly up to 28.7 µM. An outline of the steps: as §1
The subject of another experiment is CP237. Described as above. The note with it: P. falciparum in erythrocytes, SYBR Green DNA, 72 h; series mostly up to 28.7 µM. Put shortly:
as §1

[4] abbreviates: measured here: PEO1 parental Z-AUC.
[5] abbreviates: TFE3-RCC UOK109 viability, measured here: UOK109 Z-AUC.
[6] abbreviates: TFE3-RCC viability, measured here: UOK124 Z-AUC.
[7] abbreviates: TFE3-RCC viability, measured here: UOK145 Z-AUC.

Inconclusive results are not listed. Calls of active or inactive are those of the source. Unless noted, calls follow the shape of the dose curve; as a rule, active = well fitted inhibition curve with a large enough effect; inconclusive = small, poorly fitted or top-dose-only effect; inactive = flat fitted curve, though single readings scatter.

As to `O=C(O)CSCC(=O)NC1CCSC1=O` (configuration not stated), the figures for the Z-AUC in [1], in experiment [1] (setting [4]) and in [1] (measured here: PEO4 Z-AUC) were -0.00872 (inactive), 0.644 and 0.13, respectively. The z-score stood at 0.815 in experiment [2] (setting [5]), 0.223 in experiment [2] (setting [6]) and 1.5 in experiment [2] (setting [7]).
`CO[C@@H]1[C@@H](OC(N)=O)[C@@H](O)[C@H](Oc2ccc3c(O)c(NC(=O)c4ccc(O)c(CC=C(C)C)c4)c(=O)oc3c2C)OC1(C)C`: the Z-AUC in experiment [1] was -0.0911 (inactive); in experiment [1] (setting [4]) it was 0.276; in [1] (measured here: PEO4 Z-AUC), 0.63. The z-score in experiment [2] (setting [5]) was determined as 0.755; in experiment [2] (setting [6]), 0.269; in [2] (setting [7]), 0.567.
As for `Cc1nnc(C(=O)NC(C)(C)c2nc(C(=O)NCc3ccc(F)cc3)c(O)c(=O)n2C)o1`, the Z-AUC in experiment [1] was -0.384 (inactive); in [1] (setting [4]) it was -0.195; in experiment [1] (measured here: PEO4 Z-AUC), -0.396. Besides, the z-score stood at 0.782 in experiment [2] (setting [5]), 0.249 in [2] (setting [6]) and 1.94 in experiment [2] (setting [7]).
For the compound `COCCCOc1cc(C[C@@H](C[C@H](N)[C@@H](O)C[C@H](C(=O)NCC(C)(C)C(N)=O)C(C)C)C(C)C)ccc1OC`, the Z-AUC in experiment [1] is 1.16 (inactive); in [1] (setting [4]), 1.52; in experiment [1] (measured here: PEO4 Z-AUC) it was 1.51. In addition, the z-score came to 1.1 in experiment [2] (setting [5]), 0.318 in [2] (setting [6]) and 1.4 in [2] (setting [7]).
As for `NS(=O)(=O)c1cc2c(cc1Cl)NC(C(Cl)Cl)NS2(=O)=O` (configuration not stated), the results for the Z-AUC in experiment [1], in [1] (setting [4]) and in [1] (measured here: PEO4 Z-AUC) were 0.208 (inactive), 0.729 and 0.959, respectively. Also, the z-score is 0.286 in [2] (setting [5]), 0.327 in [2] (setting [6]) and 0.519 in experiment [2] (setting [7]).
As for `O=C(O)c1cccnc1`, the Z-AUC in experiment [1] was 0.136 (inactive); in experiment [1] (setting [4]), -0.782; in [1] (measured here: PEO4 Z-AUC), -0.146. Moreover, the z-score in experiment [2] (setting [5]) stood at 0.704; in experiment [2] (setting [6]), 0.528; in experiment [2] (setting [7]) it was 0.253.
For the compound `CC(=O)CC(c1ccccc1)c1c(O)c2ccccc2oc1=O` (configuration not stated), the Z-AUC in experiment [1] was 1.13 (inactive); in experiment [1] (setting [4]) it was 1.51; in [1] (measured here: PEO4 Z-AUC) it was 1.67. Further, the z-score in experiment [2] (setting [5]) came out at 0.83; in experiment [2] (setting [6]), 0.655; in [2] (setting [7]) it was 0.641.
As to `NCCCC(O)(P(=O)(O)O)P(=O)(O)O`, the figures for the Z-AUC in [1], in experiment [1] (setting [4]) and in [1] (measured here: PEO4 Z-AUC) were 0.983 (inactive), 0.814 and 0.863, respectively. Further, the figures for the z-score in [2] (setting [5]), in experiment [2] (setting [6]) and in experiment [2] (setting [7]) were 0.263, 0.663 and 0.216, respectively. The activity, negative = inhibition in experiment [3] (parasite line A) is 5.33% (inactive); in [3] (parasite line B), 1.25% (inactive). The Potency entry in the experiment on 3D7, in the experiment on 7G8, with AA1029, in the experiment on AS120, in the experiment on ATS189 and with ATS95 was “inactive” in each case. For the same compound, the Potency entry in the experiment with C2A, with CP185, in the experiment with CP191, with CP192, in the experiment with CP194 and with CP201 was “inactive” each time. In addition, the Potency entry in the experiment with CP203, with CP211, with CP215, in the experiment with CP217 and in the experiment on CP237 was “inactive” in each case.
For the compound `CC[C@H](NC(C)C)[C@H](O)c1ccc(O)c2[nH]c(=O)ccc12`, the Z-AUC in experiment [1] is -0.979 (inactive); in experiment [1] (setting [4]), 0.0863; in experiment [1] (measured here: PEO4 Z-AUC), 0.0233. The z-score in experiment [2] (setting [5]) was determined as 0.709; in experiment [2] (setting [6]), 0.735; in [2] (setting [7]), 1.42. Moreover, the activity, negative = inhibition in [3] (parasite line A) is 3.5% (inactive); in experiment [3] (parasite line B), 5.44% (inactive). For the same compound, the Potency result in the experiment on 3D7, in the experiment on 7G8, with AA1029, in the experiment on AS120, in the experiment on ATS189 and in the experiment with ATS95 was “inactive” throughout. The Potency entry in the experiment with C2A, in the experiment with CP185, in the experiment on CP191, in the experiment with CP192, in the experiment on CP194 and with CP201 was “inactive” throughout. For the same compound, the Potency entry with CP211, in the experiment with CP215, with CP217 and in the experiment with CP237 was “inactive” in each case.
Turning to `C[C@@H](NCCCc1cccc(C(F)(F)F)c1)c1cccc2ccccc12`, the figures for the Z-AUC in experiment [1], in experiment [1] (setting [4]) and in experiment [1] (measured here: PEO4 Z-AUC) were 0.769 (inactive), 0.263 and 0.404, respectively. Besides, the z-score in [2] (setting [5]) amounted to 1.16; in experiment [2] (setting [6]), 0.808; in experiment [2] (setting [7]) it was 0.348. The Potency in experiment [3] (parasite line B) is 5.62 µM (active); with 3D7, 11.2 µM (active); in the experiment with 7G8, 1.12 µM (active); with AA1029 it was 6.31 µM (active); with AS120, 3.98 µM (active); in the experiment with ATS189, 7.08 µM (active). For the same compound, the Potency with ATS95 is 7.08 µM (active); in the experiment on C2A it was 8.91 µM (active); with CP185, 11.2 µM (active); with CP194, 13.5 µM (active); in the experiment with CP201, 15.1 µM (active); in the experiment with CP211, 13.5 µM (active). Besides, the Potency is 10.7 µM (active) in the experiment with CP215, 7.94 µM (active) with CP217 and 3.55 µM (active) with CP237.

The values are drawn from PubChem BioAssay (NCATS).
